Measured values from PubChem BioAssay (NCI).
This is part of a sample that, as a whole, favours compounds with a hit. Of some 83,000 tested, about 20% had one in any assay.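 Values shown are percent growth following 48 h exposure of cells in 96-well plates to a single concentration of compound; below 10 was considered active.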 Unmarked numbers belong to inactive results. Calls of active or inactive are those of the source.

The compounds below were run on HOP-92 NSCLC (assay: NCI-60 one-dose screen, 48 h (100 = growth as untreated, 0 = no growth, -100 = all killed)). Settings: 10 µM unless noted.
Protocol: Growth inhibition of the HOP-92 human Non-Small Cell Lung tumor cell line is measured as a screen for anti-cancer activity. Cells are grown in 96 well plates and exposed to the test compound for 48 hours. Compounds are tested at a single concentration, which is 10^-5 M for most compounds. The reported endpoint is percent growth (GI% or GIPRCNT), where numbers from 0 - 100% represent growth inhibition, and numbers from -100% - 0 represent cell death. For example, a value of 40 represents 60% growth inhibition. A value of 0 means no net growth occurred over the course of the experiment. A value of -40 indicates 40% of cells at the beginning of the experiment died by the end of the experiment. A value of -100 means all cells are dead at the end of the experiment.
NCI-60 Human Tumor Cell Lines Screen was performed using the standard one-dose NCI protocol, which is described in more detail at https://dtp.cancer.gov/discovery_development/nci-60/default.htm.
Compounds with GIPRCNT values below 10 were considered active. Activity score was based on GIPRCNT using the following formula: […]
Score is 0 for GIPRCNT values of 100 or above, 50 for GIPRCNT values of 0, and 100 for GIPRCNT values of -100.

| Structure (SMILES) | growth |
| --- | --- |
| Cc1ccc2c(c1)C(=O)/C(=C\Nc1ccc(C(N)=O)cc1)C(O)O2 (stereo not given) | -17.9% (active) |
| Nc1nc2c(c(=O)[nH]1)C1(C(=O)Nc3ccccc31)c1c(nc(N)[nH]c1=O)N2 | 96.2% |
| c1ccc(CN=C(NCc2ccccc2)NCc2ccccc2)cc1 | 48.5% |
| Cn1cc(NC(=O)Nc2cc(C(=O)O)n(C)c2)cc1C(=O)O | 119% |
| O=C(COc1ccc(/C=C2\Cc3ccccc3C2=O)cc1)c1ccc(Cl)cc1 | 90.7% |
| O=C1/C(=C/c2ccccc2Cl)CCc2ccccc21 | 90.7% |
| Nc1ccc2c(c1)C(=O)c1cc(Cl)c(Cl)cc1-2 | 72.2% |
| COc1cc(NC(=O)NCc2ccco2)ccc1-c1ccc(NC(=O)NCc2ccco2)cc1OC | 23% |
| C/C(=C\CCc1ccoc1)CC/C=C(\C)CCCNc1ccc(F)cc1 | 96.3% |
| COc1cccc(/C=N/Nc2nc3ccccc3s2)c1OC | 74.5% |
| COc1ccc(Cl)cc1Nc1nc(C(F)(F)F)ccc1C(=O)N/N=C/c1c(Cl)cccc1Cl | 70.9% |
| COP(=O)(OC)C(c1ccccc1)(c1ccccc1)c1ccccc1 | 62.8% |
| Cc1cc(C(=O)Nc2ccc3cc(CN4CCOCC4)ccc3n2)c(C)n1-c1ccccc1 | 51.7% |
| Clc1ccc2[nH]cc(-c3cncn3CCc3ccccc3)c2c1 | 28% |
| COc1ccc2nc(N/N=C(\C)c3ccccn3)cc(C)c2c1 | 7.16% (active) |
| COc1ccc(CNC(=O)c2c(C)n([O-])c3ccc(OC)cc3[n+]2=O)cc1 | -1.17% (active) |
| N#Cc1c(-c2ccccc2)cc(-c2ccccc2)n(CCCCCCC(=O)O)c1=O | 125% |
| COc1cnc2c(c1)C(=O)c1c-2n(CCCN2CCC(O)CC2)c(=O)c2cc(F)ccc12 | -7.92% (active) |
| O=C(/C=C(\Nc1ccccc1)c1ccccc1)c1cn(-c2ccc([N+](=O)[O-])cc2)nn1 | 95% |
| COc1ccc2cc(C3=CC(=O)CCC3)ccc2c1 | 83.5% |

| Structure (SMILES) | growth |
| --- | --- |
| CSc1nc(-c2ccc(O)cc2O)c2c(=O)[nH]c(Nc3ccc(S(=O)(=O)Nc4nc(C)cc(C)n4)cc3)nc2n1 | 24.6% |
| NS(=O)(=O)c1ccc(N2CC(c3nc4ccccc4[nH]3)CC2=O)cc1 (stereo not given) | 100% |
| COc1ccc(C(=O)COc2cccc(/C=C3\CSc4ccc(Cl)cc4C3=O)c2)cc1 | 68% |
| C[C@@H]1CN(c2nc3c(cc2F)c(=O)c(C(=O)O)cn3C(C)(C)C)C[C@H](C)N1 | 71.6% |
| CCCCCN(CCCCC)CCCNc1c2c(nc3ccc(Cl)cc13)CCCC2 | -6.23% (active) |
| COc1ccc2c(c1)CC[C@@H]1[C@@H]2CC[C@]2(C)[C@@H](O)C(=O)C[C@@H]12 | 116% |
| COc1cccc(N2CCN(c3cccc(C)n3)CC2)c1 | 79.2% |
| O=C1NC(=O)/C(=C/c2ccc(Cl)cc2Cl)N1 | 81.2% |
| [N-]=[N+]=NCc1ncc(-c2ccc(C(F)(F)F)cc2)c(NC2CCCCCC2)n1 | 64.5% [50 µM] |
| CC(C)N(Cc1ccccc1)c1c(Cl)ssc1=O | 82.5% |
| CCOC(=O)/C(=C/CC/C(C)=C/CC/C(C)=C/CCc1ccoc1)CC(=O)N1CCCCC1 | -11.2% (active) |
| NC(=O)c1cc(Cl)ccc1NC(=O)c1ccccc1-c1ccccc1 | 67.7% |
| O=C1/C(=C\c2coc3ccccc3c2=O)c2ccccc2N1c1c(Cl)cccc1Cl | 32.1% |
| CCN(CC)CCCCCCCNc1c2ccc(Cl)cc2nc2ccc(OC)cc12 | -62.1% (active) |
| CCCCCCCC[Si](OCC)(OCC)OCC | 88.8% |
| COc1ccc(/C=C/C(=O)c2cccc(NS(C)(=O)=O)c2)cc1 | 60.5% |
| Cc1ccc2nc(SCC(=O)Nc3ccc(-c4nc5ccccc5s4)c(Cl)c3)[nH]c2c1 | 98% |
| CCCCc1n(Cc2ccc3ccccc3c2)cc[n+]1Cc1ccc2ccccc2c1 | -38.2% (active) |
| O=C(O)CCC(=O)OC[C@@H](NC(=O)C(Cl)Cl)[C@H](O)c1ccc([N+](=O)[O-])cc1 | 86.7% |
| c1cc[n+](Cc2ccnc3ccccc23)cc1 | 47.9% |
